Bioassay records as filed in PubChem.
BAZ2B block: qHTS Assay for Inhibitors of BAZ2B; Bromodomain adjacent to zinc finger domain protein 2B (Homo sapiens), Q9UIF8; AlphaScreen BAZ2B-H3K14Ac peptide displacement; Potency, µM (titrated, usually from 114 µM), for the others: top-dose activity change, negative = inhibition, most hits filed as inhibitors; 360,000 compounds, 4.4% hits; AID 504333, 2011; further: potency means the concentration at half of the fitted maximal effect; on the % scale 0 is the no-effect control and ±100 the full control effect; nearly all actives have a fitted effect of over 60% in size
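Multi-concentration screen (max 110 uM) measuring displacement of acetylated histone H3 peptide from BAZ2B by AlphaScreen, using 50 nM protein, 50 nM peptide and 10 ug/mL streptavidin donor plus Ni-chelate acceptor beads.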
PI5P4K alpha inh: qHTS for Inhibitors of phosphatidylinositol 5-phosphate 4-kinase (PI5P4K); Phosphatidylinositol 5-phosphate 4-kinase type-2 alpha (Homo sapiens), P48426; PI5P4Kalpha enzyme, ADP-Glo luminescence, 60 min; stronger effect = lower value; max response, %; 330,000 compounds, 1.2% hits; AID 652105, 2013; active means max response of -50% or lower; inconclusive means between -30% and -50%; inactive means -30% or higher; further: value at the top dose of about 77 µM; on the % scale 0 is the no-effect control and ±100 the full control effect
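Human PI5P4Kalpha with substrate in 0.038 M HEPES pH 7.4, 0.28 mM EGTA, 0.1% CHAPS, 5% DMSO; reaction started with 5 microM ATP (final), 60 min at room temperature. ADP formed read by ADP-Glo luminescence.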
G9a block: qHTS Assay for Inhibitors of Histone Lysine Methyltransferase G9a. Histone-lysine N-methyltransferase EHMT2 (Homo sapiens), Q96KQ7. G9a H3K9 monomethylation, AlphaScreen, 2 h. Potency, µM (highest dose often 102 µM), for inactives: at the top dose activity, negative = inhibition, actives largely listed as inhibitors. 350,000 compounds, 8.8% hits. AID 504332, 2011; further: potency means the concentration at half of the fitted maximal effect; on the % scale 0 is the no-effect control and ±100 the full control effect; nearly all actives have a fitted effect of over 75% in size
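Chemiluminescent proximity detection of H3K9 monomethylation, read after 10 min bead incubation in the dark. Reaction: 20 nM G9a, 500 nM biotin-H3K9 peptide, 20 uM SAM cofactor, 2 h, room temperature, following 15 min enzyme-compound preincubation.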
HP1b binding inh: HTS for Inhibitors of HP1-beta Chromodomain Interactions with Methylated Histone Tails | Potency, µM (doses to about 114 µM), without a hit: at the top dose activity change, negative = inhibition, most hits filed as inhibitors | Chromobox protein homolog 1 (Homo sapiens), P83916 | 390,000 compounds, 0.56% hits | AlphaScreen HP1-beta / biotin-H3K9me3 peptide binding; further: potency means the concentration at half of the fitted maximal effect; nearly all actives have a fitted effect of over 70% in size
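HP1-beta protein (50 nM final) preincubated 30 min at room temperature with biotinylated H3(1-18)K9me3 peptide (50 nM) in PBS pH 7.4, 0.01% Tween-20, then compound added for 30 min. AlphaScreen streptavidin donor/nickel chelate acceptor beads (10 ug/mL final), 30 min dark, luminescence read.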
JMJD2A Tudor: qHTS Assay for Inhibitors of JMJD2A-Tudor Domain. Lysine-specific demethylase 4A (Homo sapiens), O75164. AlphaScreen JMJD2A-Tudor / H3K4me3 peptide binding. Potency, µM (highest dose often 114 µM), without a hit: top-dose activity change, negative = inhibition, actives largely listed as inhibitors. 390,000 compounds, 4.4% hits; further: potency means the concentration at half of the fitted maximal effect; on the % scale 0 is the no-effect control and ±100 the full control effect; nearly all actives have a fitted effect of over 50% in size
PLK1 PBD block: qHTS for Inhibitors of PLK1-PDB (polo-like kinase 1 - polo-box domain): Primary Screen | Serine/threonine-protein kinase PLK1 (Homo sapiens), P53350 | Plk1 PBD binding of FITC phosphopeptide, fluorescence polarization | Potency, µM, inactives show max response, negative = inhibition, most hits filed as inhibitors | 360,000 compounds, 2.8% hits | AID 720504, 2013; further: potency means the concentration at half of the fitted maximal effect; series mostly up to about 57 µM; on the % scale 0 is the no-effect control and ±100 the full control effect; nearly all actives have a fitted effect of over 65% in size
Target sequence (P53350 whole entry, looked up, the tested form may be a part): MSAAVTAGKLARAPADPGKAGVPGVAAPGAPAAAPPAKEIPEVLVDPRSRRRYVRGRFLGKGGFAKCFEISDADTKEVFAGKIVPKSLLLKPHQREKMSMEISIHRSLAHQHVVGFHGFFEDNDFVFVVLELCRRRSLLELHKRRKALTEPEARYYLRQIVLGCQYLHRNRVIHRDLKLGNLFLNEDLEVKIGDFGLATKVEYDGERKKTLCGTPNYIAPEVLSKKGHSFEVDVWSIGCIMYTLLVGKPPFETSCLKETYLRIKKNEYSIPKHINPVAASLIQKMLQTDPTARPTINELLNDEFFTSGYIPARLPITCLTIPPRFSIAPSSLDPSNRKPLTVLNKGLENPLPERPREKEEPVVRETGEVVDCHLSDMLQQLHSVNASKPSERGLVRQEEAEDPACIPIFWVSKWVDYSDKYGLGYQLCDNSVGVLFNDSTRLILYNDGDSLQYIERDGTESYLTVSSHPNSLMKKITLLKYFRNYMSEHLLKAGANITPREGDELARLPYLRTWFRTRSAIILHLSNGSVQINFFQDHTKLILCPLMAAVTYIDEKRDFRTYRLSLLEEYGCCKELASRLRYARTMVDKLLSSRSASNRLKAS
* = called active by the depositor; [ ] = remark or other dose. A selection: hits, their analogues and other compounds. The true share with any hit is near 12%. Unless noted, the call rests on the fitted dose curve; in most records, active means well fitted curve in the direction sought with a large enough effect; inconclusive means small, poorly fitted or top-dose-only effect, or another doubt; inactive means no such curve, though single readings can be large; an effect the other way counts as inactive or inconclusive.

`CC1CCCCN1C(=O)CSc1nnc(-c2ccccc2Cl)o1` (stereo not drawn) gave BAZ2B block 3.1%, G9a block 12.6µM*, HP1b binding inh -9.9% and JMJD2A Tudor -3.8%.
`CCN(CC)c1ccc(NC(=O)c2ccccc2F)cc1` gave BAZ2B block 44.7µM*, PI5P4K alpha inh -2.5, G9a block inconclusive, HP1b binding inh -14.3%, JMJD2A Tudor inconclusive and PLK1 PBD block -5.0%.
For CCc1ccc(NC(=O)c2cnn(-c3c(C)cccc3C)c2C2CCNCC2)cc1 the results were BAZ2B block 7.2%[57.1 µM], G9a block -39.9%[59 µM], HP1b binding inh 36.1% and JMJD2A Tudor -3.2%.
Screening O=C1N=c2ccccc2=C1c1c(O)[nH]c2c(C(F)(F)F)cccc12 returned BAZ2B block -6.2%, PI5P4K alpha inh inconclusive, G9a block -16.5%, HP1b binding inh -23.4%, JMJD2A Tudor inconclusive and PLK1 PBD block 26.7µM*.
For CC(C)NC(=O)Cn1cc(S(=O)(=O)N2CCCC2)c(S(=O)(=O)N2CCCC2)c1 the results were BAZ2B block -9.3%, PI5P4K alpha inh -0.5, HP1b binding inh 25.1%, JMJD2A Tudor -4.1% and PLK1 PBD block -15.2%.
Screening COc1ccc(NC(=O)c2nc(-c3ccc(C)cc3)n3c2CCCCC3)cc1 returned BAZ2B block -27.7%, G9a block inconclusive, HP1b binding inh 26.5% and JMJD2A Tudor -23.0%.
CCOC(=O)C1=C(CC)OC(N)=C(C#N)C1c1ccsc1 (stereo not drawn) was read as BAZ2B block inconclusive, PI5P4K alpha inh -24.7, G9a block 56.2µM*, HP1b binding inh 30.3%, JMJD2A Tudor -1.4% and PLK1 PBD block -11.3%.
Screening CC(CC(=O)Nc1nnc(C(C)(C)C)s1)c1ccccc1 (stereo not drawn) returned BAZ2B block -5.4%, PI5P4K alpha inh -9.0, G9a block 25.1µM*, HP1b binding inh 8.6%, JMJD2A Tudor -17.3% and PLK1 PBD block inconclusive.
`CCOc1cc(/C=N/Nc2nc(-c3cccc(S(=O)(=O)N4CCCC4)c3)cs2)ccc1O` gave BAZ2B block inconclusive, PI5P4K alpha inh -8.8, G9a block 35.5µM*, HP1b binding inh -6.7%, JMJD2A Tudor inconclusive and PLK1 PBD block -1.8%.
Screening Cc1c(C(=O)O)sc(S(=O)(=O)N2CCN(C(=O)CCc3ccccc3)CC2)c1C(=O)O returned BAZ2B block inconclusive, PI5P4K alpha inh 5.4, G9a block inconclusive, HP1b binding inh 23.4%, JMJD2A Tudor inconclusive and PLK1 PBD block -14.0%.
`COc1ccc(NC(=O)COc2ccccc2F)cc1S(=O)(=O)N1CCCCC1` gave BAZ2B block -16.3%, PI5P4K alpha inh -9.2, HP1b binding inh 10.9%, JMJD2A Tudor -14.0% and PLK1 PBD block -0.6%.
Screening COc1ccc(Nc2cc(NCCCO)c([N+](=O)[O-])c3nonc23)cc1 returned BAZ2B block -8.1%, PI5P4K alpha inh -1.0, G9a block -2.9%, HP1b binding inh 17.8%, JMJD2A Tudor -6.4% and PLK1 PBD block -10.2%.
For CC1(C(=O)NS(=O)(=O)c2ccc(F)cc2F)CCN1C(=O)C/C=C/c1ccccc1 (stereo not drawn) the results were PI5P4K alpha inh -6.9 and PLK1 PBD block -10.5%.
`O=C(Nc1ccccc1C(=O)N1CCN(c2cccc(Cl)c2)CC1)C1=CSCCO1` gave BAZ2B block 70.8µM*, PI5P4K alpha inh 4.1, G9a block 31.7%[59 µM], HP1b binding inh -7.2%, JMJD2A Tudor -33.8% and PLK1 PBD block -22.4%.
`N#C/C(=C/c1cn(-c2ccccc2)nc1-c1cccc(OCc2ccc(F)cc2)c1)C(=O)NCCCn1ccnc1` gave BAZ2B block 10µM*, PI5P4K alpha inh -5.2, G9a block 1.1%[59 µM], HP1b binding inh -20.6%, JMJD2A Tudor 15.8µM* and PLK1 PBD block -11.0%.
`CCn1c(=O)c(C(=O)NCCCO)c(O)c2ccccc21` gave PI5P4K alpha inh 10.6, G9a block inconclusive, HP1b binding inh 1.6%, JMJD2A Tudor 28.2µM* and PLK1 PBD block -8.5%.
For O=[N+]([O-])c1ccc2c(c1N1CCCCC1)=NC1(CCCCC1)[N+]=2[O-] the results were BAZ2B block 35.5µM*, PI5P4K alpha inh -52.7*, G9a block 50.1µM*, HP1b binding inh 39.8µM*, JMJD2A Tudor inconclusive and PLK1 PBD block 21.2µM*.
For COc1ccc2c(c1)sc(=NC(=O)CS(=O)(=O)c1ccc(F)cc1)n2C the results were BAZ2B block 4.4%, PI5P4K alpha inh 1.8, G9a block -0.7%, HP1b binding inh 21.4%, JMJD2A Tudor -13.8% and PLK1 PBD block -2.1%.
For O=S(=O)(Nc1cccc(-c2ccc(N3CCCCCC3)nn2)c1)c1ccc(F)cc1 the results were BAZ2B block inconclusive, PI5P4K alpha inh -15.5, G9a block 4.8%, HP1b binding inh 39.4%, JMJD2A Tudor inconclusive and PLK1 PBD block -10.1%.
For COc1ccc(-n2nnnc2CNC(=O)C2CC(=O)N(c3ccc(Cl)cc3)C2)cc1 (stereo not drawn) the results were BAZ2B block -1.8%, PI5P4K alpha inh 0.6, G9a block inconclusive, HP1b binding inh 14.0%, JMJD2A Tudor -9.5% and PLK1 PBD block 2.3%.
CCOc1cc(C(=O)Nc2cccc(-c3nc4ccccc4o3)c2)cc(OCC)c1OCC was read as BAZ2B block 1.4%, G9a block 11.2%[59 µM], HP1b binding inh 43.9% and JMJD2A Tudor 9.0%.
For Cc1ccc(S(=O)(=O)Nc2ccc(O)c3cccnc23)cc1 the results were BAZ2B block -23.2%, PI5P4K alpha inh 2.2, G9a block inconclusive, HP1b binding inh -7.2%, JMJD2A Tudor inconclusive and PLK1 PBD block -6.3%.
For COc1ccc(NC(=O)/C(C#N)=C\c2ccc(OCc3ccc(C(=O)O)cc3)c(OC)c2)cc1 the results were BAZ2B block inconclusive, PI5P4K alpha inh 0.6, G9a block inconclusive, HP1b binding inh inconclusive, JMJD2A Tudor inconclusive and PLK1 PBD block inconclusive.
For CCOc1ccccc1C1CC(=O)NC(SCC(=O)Nc2nccs2)=C1C#N (stereo not drawn) the results were BAZ2B block -12.1%, PI5P4K alpha inh 12.4, G9a block 14.1µM*, HP1b binding inh 34.1%, JMJD2A Tudor -15.1% and PLK1 PBD block -5.8%.
`O=C1[C@H]2CCC=C[C@H]2[C@H](c2cccc(Br)c2)N1Cc1ccccc1` gave PI5P4K alpha inh -53.3*, G9a block 15.2%, HP1b binding inh 35.1%, JMJD2A Tudor inconclusive and PLK1 PBD block 21.2µM*.
`Cc1oc(-c2ccccc2)nc1CS(=O)CC(=O)N1CCc2ccccc2C1` (stereo not drawn) gave BAZ2B block -23.7%, PI5P4K alpha inh -0.8, G9a block 22.4µM*, HP1b binding inh 28.5%, JMJD2A Tudor -22.1% and PLK1 PBD block inconclusive.
